PubChem BioAssay (Tox21)
Records with an inconclusive call do not appear. Calls of active or inactive are those of the source. Unless noted, the call rests on the fitted dose curve.

How the values were obtained:
[1] = Nuclear factor erythroid 2-related factor 2/antioxidant responsive element (Nrf2/ARE) small molecule agonists: qHTS cell viability counter screen in human keratinocytes (AID 1919968; active means well fitted curve in the direction sought with a large enough effect in the repeat runs; an effect the other way counts as inactive or inconclusive; further: nearly all actives have a fitted effect of over 55% in size)
Summary of the method: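 KeratinoSens HaCaT cells, 1,500/well, preincubated 5 h, then exposed to compounds in DMSO for 23 h at 37 C/5% CO2. Viability read as CellTiter-Fluor fluorescence after 1 h, in the same wells as the ARE-luciferase read.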

[2] = Nuclear factor erythroid 2-related factor 2/antioxidant responsive element (Nrf2/ARE) small molecule agonists: luciferase reporter gene qHTS assay in human keratinocytes (AID 1919969); further: nearly all actives have a fitted effect of over 35% in size
[3] = biological target: Gonadotropin-releasing hormone receptor (Homo sapiens) (UniProt P30968); experiment: Human gonadotropin-releasing hormone receptor (GnRHR) small molecule agonists, calcium flux assay in GnRHR-HEK293 cells (AID 1920063); further: nearly all actives have a fitted effect of over 35% in size
Summary of the method: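 HEK293 cells stably expressing human GnRHR were dye-loaded for 1 h at 37 C. Compound was added in agonist mode and fluorescence (Ex/Em 480/540) recorded kinetically for 3 min. Fifteen concentrations, triplicates.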

[4] = biological target: KiSS-1 receptor (Homo sapiens) (UniProt Q969F8); experiment: Human kisspeptin (KISS1R) small molecule agonists, calcium flux assay in KISS1R-HEK293 cells (AID 1920064; active means well fitted curve in the direction sought with a large enough effect in the repeat runs; an effect the other way counts as inactive or inconclusive)
Summary of the method: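 HEK293 cells stably expressing human KISS1R were loaded with calcium dye for 1 h at 37 C, then given compound; fluorescence (Ex/Em 480/540) was read kinetically for 3 min. Fifteen concentrations, triplicate.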

[5] = G protein-coupled receptor (GPCR) small molecule agonists, calcium flux assay: HEK293 wild type cell line counter screen (AID 1920065)
Summary of the method: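 Wild-type HEK293 cells plated 18 h, loaded with calcium dye 1 h at 37 C, then compounds added in agonist mode (ATP as positive control). Kinetic fluorescence Ex/Em 480/540 recorded 3 min at 1 sec intervals; 15 concentrations, triplicate.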

[6] = p53 small molecule agonists, cell-based qHTS assay with human liver microsomes (AID 1963577);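 further: p53 response element beta-lactamase reporter cells with liver microsomes plus NADPH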
Summary of the method: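 In this qHTS, p53 response-element beta-lactamase cells receive test compound together with a microsome/NADPH activating system (0.5 mg/mL final each) and are incubated 16 h at 37 C before LiveBLAzer fluorescence detection.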

[7] = p53 small molecule agonists, cell-based qHTS assay with rat liver microsomes (AID 1963578)
Summary of the method: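 Agonist mode in p53RE-bla reporter cells, with compounds co-incubated 16 h at 37 C alongside 0.5 mg/mL rat liver microsomes and 0.5 mg/mL NADPH (final), followed by a 2 h LiveBLAzer detection step.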

[8] = p53 small molecule agonists, cell-based qHTS assay with human liver microsomes: qHTS cell viability counter screen (AID 1963579); further: nearly all actives have a fitted effect of over 45% in size
Summary of the method: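 Metabolically activated exposure: compounds, human liver microsomes and NADPH (0.5 mg/mL final apiece) were added to p53RE-bla cells seeded 5 h earlier, left 16 h at 37 C, and then assessed for viability by CellTiter-Glo luminescence.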

[9] = p53 small molecule agonists, cell-based qHTS assay with rat liver microsomes: qHTS cell viability counter screen (AID 1963580); further: nearly all actives have a fitted effect of over 45% in size
Summary of the method: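 HCT-116 p53RE-bla, 4,000 cells/well, 5 h pre-incubation; cpd + rat liver microsomes 0.5 mg/mL + NADPH 0.5 mg/mL (final); 16 h, 37 C; CellTiter-Glo, 30 min RT; luminescence.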

[10] = p53 small molecule agonists, cell-based qHTS assay: qHTS cell viability counter screen (AID 1963581); further: nearly all actives have a fitted effect of over 45% in size
Summary of the method: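 p53RE-bla HCT-116 cells, compounds added 5 h after plating and incubated 16 h at 37 C. Cytotoxicity measured in the same wells as intracellular ATP by CellTiter-Glo luminescence after 30 min at room temperature.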

[11] = p53 small molecule agonists, cell-based qHTS assay (AID 1963582; active means well fitted activation curve with a large enough effect in the signal ratio in the repeat runs, not every such curve was filed as active; the % refers to the signal ratio)
Summary of the method: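 p53RE-bla reporter cells, compounds added in DMSO after 5 h plating, incubated 16 h at 37 C. Beta-lactamase read via 2 h room-temperature LiveBLAzer B/G FRET substrate, fluorescence intensity.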

[12] = biological target: 5-hydroxytryptamine receptor 2A (Homo sapiens) (UniProt P28223); experiment: 5-hydroxytryptamine receptor 2A (HTR2A) small molecule antagonists, cell-based qHTS assay (AID 1963586); further: nearly all actives have a fitted effect of over 45% in size
Summary of the method: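 Antagonist-mode intracellular calcium assay: DOI (4 nM) added after 5 min compound pre-incubation at room temperature to dye-loaded HTR2A-CHO cells. Fluorescence followed for 3 min, sampled every second.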

[13] = biological target: 5-hydroxytryptamine receptor 2A (Homo sapiens) (UniProt P28223); experiment: 5-hydroxytryptamine receptor 2A (HTR2A) small molecule agonists, cell-based qHTS assay (AID 1963587); further: nearly all actives have a fitted effect of over 30% in size
Summary of the method: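 Kinetic calcium-flux fluorescence (2 min, 1 sec intervals) after compound addition in agonist mode. HTR2A-CHO cells were cultured 18 h, then dye-loaded 1 h at 37 C.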

[14] = biological target: Muscarinic acetylcholine receptor M1 (Homo sapiens) (UniProt P11229); experiment: Cholinergic receptor muscarinic 1 (CHRM1) small molecule antagonists, cell-based qHTS assay (AID 1963588); further: nearly all actives have a fitted effect of over 40% in size
Summary of the method: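 CHRM1-CHO calcium-flux assay, antagonist mode. Cells were seeded 18 h, dye-loaded 1 h at 37 C and given compound for 5 min at RT, then acetylcholine was added at 50nM. FDSS fluorescence was read 3 min; 15 concentrations, three runs.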

[15] = biological target: Muscarinic acetylcholine receptor M1 (Homo sapiens) (UniProt P11229); experiment: Cholinergic receptor muscarinic 1 (CHRM1) small molecule agonists, cell-based qHTS assay (AID 1963589); further: nearly all actives have a fitted effect of over 35% in size
Summary of the method: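 CHO cells stably expressing human CHRM1 were loaded with calcium dye for 1 h at 37 C, then compound was added in agonist mode. Intracellular calcium fluorescence was followed kinetically at 1 s intervals. Fifteen concentrations were tested in three independent runs.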

[16] = cAMP Responsive Elements (CRE) small molecule agonists, cell-based qHTS assay (AID 1963590)
Summary of the method: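 CRE-bla HEK 293T cells, 2,000/well in DMEM with 10% dialyzed FBS and 25 mM HEPES, pre-incubated 18 h at 37 C, then exposed to compound 3 h at 37 C. Beta-lactamase reporter read with LiveBLAzer B/G FRET substrate after 2 h at room temperature.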

[17] = cAMP Responsive Elements (CRE) small molecule antagonists, cell-based qHTS assay (AID 1963591; active means well fitted inhibition curve with a large enough effect in the signal ratio in the repeat runs, not every such curve was filed as active; the % refers to the signal ratio)
Summary of the method: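 CRE-bla HEK293T cells plated 18 h, then given compound plus NKH477 at 0.25 uM final for 3 h at 37C. Beta-lactamase reporter read with LiveBLAzer B/G FRET substrate after 2 h at room temperature.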

[18] = biological target: Beta-2 adrenergic receptor (Homo sapiens) (UniProt P07550); experiment: Adrenergic beta2 receptor (ADRB2) small molecule antagonists, cell-based qHTS assay (AID 1963592); further: series mostly up to about 92 µM; nearly all actives have a fitted effect of over 50% in size
Summary of the method: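 Cells (CHO, stable ADRB2 overexpression) incubated 18-20hr at 37C; compounds added from DMSO; agonist mix (1nM isoproterenol, 100uM IBMX, 25uM Ro-20-1724) added; 0.5hr RT; d2-cAMP and anti-cAMP-cryptate added; 1hr RT; 665/615 nm read.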

[19] = biological target: Beta-2 adrenergic receptor (Homo sapiens) (UniProt P07550); experiment: Adrenergic beta2 receptor (ADRB2) small molecule agonists, cell-based qHTS assay (AID 1963593);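 further: CHO cells stably overexpressing human ADRB2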
Summary of the method: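 CHO cells stably over-expressing ADRB2 were plated overnight at 37C, then dosed with compounds plus a stimulation mix containing 100uM IBMX and 25uM Ro-20-1724 for 0.5hr at room temperature. cAMP was measured by HTRF competition, 1hr.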

[20] = biological target: D(2) dopamine receptor (Homo sapiens) (UniProt P14416); experiment: Dopamine D2 receptor (DRD2) small molecule agonists, cell-based qHTS assay (AID 1963594); further: nearly all actives have a fitted effect of over 35% in size
Summary of the method: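 cAMP accumulation in DRD2-HEK293 cells measured by HTRF after 1 h detection; compounds added 10 min before NKH477 (200nM […]) forskolin-analogue stimulation, 30 min at room temperature, with Ro20-1724 present at 0.1 mM final.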

Measured: Potency

Sequence of KiSS-1 receptor (Homo sapiens) (Q969F8 whole entry, looked up): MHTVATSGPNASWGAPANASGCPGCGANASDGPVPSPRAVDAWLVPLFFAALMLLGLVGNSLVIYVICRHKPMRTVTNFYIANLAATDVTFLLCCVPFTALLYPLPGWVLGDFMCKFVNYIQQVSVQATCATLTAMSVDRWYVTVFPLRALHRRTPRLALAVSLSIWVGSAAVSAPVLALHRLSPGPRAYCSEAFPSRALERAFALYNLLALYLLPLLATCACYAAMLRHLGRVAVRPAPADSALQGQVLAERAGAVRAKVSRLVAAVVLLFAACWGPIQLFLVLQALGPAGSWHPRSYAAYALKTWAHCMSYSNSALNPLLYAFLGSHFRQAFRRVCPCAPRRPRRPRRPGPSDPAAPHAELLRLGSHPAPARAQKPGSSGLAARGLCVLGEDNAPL
Sequence of Beta-2 adrenergic receptor (Homo sapiens) (P07550 whole entry, looked up): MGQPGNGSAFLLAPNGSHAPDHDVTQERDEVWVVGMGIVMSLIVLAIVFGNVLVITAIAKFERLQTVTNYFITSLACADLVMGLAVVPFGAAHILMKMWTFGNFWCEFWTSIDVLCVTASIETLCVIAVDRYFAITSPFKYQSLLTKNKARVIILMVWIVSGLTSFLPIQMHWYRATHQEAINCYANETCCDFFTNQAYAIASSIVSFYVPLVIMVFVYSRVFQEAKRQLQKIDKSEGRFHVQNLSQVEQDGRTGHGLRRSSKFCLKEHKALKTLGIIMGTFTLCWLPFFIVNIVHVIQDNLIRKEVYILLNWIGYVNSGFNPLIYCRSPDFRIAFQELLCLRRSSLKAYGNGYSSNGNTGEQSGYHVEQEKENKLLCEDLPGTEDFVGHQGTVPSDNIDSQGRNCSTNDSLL
Sequence of 5-hydroxytryptamine receptor 2A (Homo sapiens) (P28223 whole entry, looked up): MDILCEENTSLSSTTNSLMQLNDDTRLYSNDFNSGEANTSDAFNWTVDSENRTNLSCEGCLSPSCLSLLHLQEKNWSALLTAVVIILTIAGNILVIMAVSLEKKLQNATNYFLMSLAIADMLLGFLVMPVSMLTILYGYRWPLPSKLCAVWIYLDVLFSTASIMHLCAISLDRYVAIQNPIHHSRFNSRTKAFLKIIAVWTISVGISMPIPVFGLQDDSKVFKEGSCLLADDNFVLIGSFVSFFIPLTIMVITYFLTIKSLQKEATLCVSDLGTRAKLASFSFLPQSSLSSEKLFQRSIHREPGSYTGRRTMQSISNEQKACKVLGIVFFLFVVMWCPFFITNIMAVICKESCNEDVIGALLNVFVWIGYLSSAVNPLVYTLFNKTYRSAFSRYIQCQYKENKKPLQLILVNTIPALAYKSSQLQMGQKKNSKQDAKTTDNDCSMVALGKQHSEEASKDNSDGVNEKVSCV
Sequence of Gonadotropin-releasing hormone receptor (Homo sapiens) (P30968 whole entry, looked up): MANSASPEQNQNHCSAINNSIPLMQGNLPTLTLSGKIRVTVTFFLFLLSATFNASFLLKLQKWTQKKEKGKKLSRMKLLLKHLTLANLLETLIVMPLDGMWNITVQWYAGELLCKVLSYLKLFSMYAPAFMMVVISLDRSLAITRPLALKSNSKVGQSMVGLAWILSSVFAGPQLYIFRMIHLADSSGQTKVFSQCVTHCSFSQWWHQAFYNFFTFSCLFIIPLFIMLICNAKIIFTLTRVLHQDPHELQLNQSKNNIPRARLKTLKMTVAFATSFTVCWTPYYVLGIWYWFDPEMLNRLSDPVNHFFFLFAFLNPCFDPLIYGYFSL
Sequence of D(2) dopamine receptor (Homo sapiens) (P14416 whole entry, looked up): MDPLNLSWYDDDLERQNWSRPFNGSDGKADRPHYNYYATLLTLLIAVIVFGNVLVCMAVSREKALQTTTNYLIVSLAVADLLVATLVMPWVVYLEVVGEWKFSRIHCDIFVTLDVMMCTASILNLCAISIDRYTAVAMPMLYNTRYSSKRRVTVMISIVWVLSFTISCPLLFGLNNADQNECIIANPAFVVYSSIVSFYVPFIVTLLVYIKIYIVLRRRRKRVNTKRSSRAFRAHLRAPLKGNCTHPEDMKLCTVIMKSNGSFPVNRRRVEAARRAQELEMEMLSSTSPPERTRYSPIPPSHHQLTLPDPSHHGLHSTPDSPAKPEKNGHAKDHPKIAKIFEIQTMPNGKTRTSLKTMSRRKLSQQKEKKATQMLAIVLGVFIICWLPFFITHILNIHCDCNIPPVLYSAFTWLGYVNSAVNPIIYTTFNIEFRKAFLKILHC
Sequence of Muscarinic acetylcholine receptor M1 (Homo sapiens) (P11229 whole entry, looked up): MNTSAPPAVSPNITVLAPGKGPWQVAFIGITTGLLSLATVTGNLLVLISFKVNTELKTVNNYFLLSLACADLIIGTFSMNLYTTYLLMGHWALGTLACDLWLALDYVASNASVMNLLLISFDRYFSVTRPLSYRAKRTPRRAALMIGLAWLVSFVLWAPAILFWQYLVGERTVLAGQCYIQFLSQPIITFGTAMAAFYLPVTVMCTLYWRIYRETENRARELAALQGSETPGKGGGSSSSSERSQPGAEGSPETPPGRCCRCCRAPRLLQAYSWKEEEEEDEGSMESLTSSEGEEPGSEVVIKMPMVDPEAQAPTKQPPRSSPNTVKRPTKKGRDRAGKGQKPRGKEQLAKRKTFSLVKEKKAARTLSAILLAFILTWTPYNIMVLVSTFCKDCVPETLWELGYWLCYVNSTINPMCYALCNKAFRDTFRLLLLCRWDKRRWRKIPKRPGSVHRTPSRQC

O=C(OCCOCCO)c1ccccc1Nc1cccc(C(F)(F)F)c1
inactive: [1] | [2] | [3] | [4] | [5] | [6] | [7] | [8] | [9] | [10] | [11] | [12] | [13] | [14] | [15] | [16] | [17] | [18] | [19] | [20]

Oc1ccc2c(c1)OC[C@@H](N1CCC(O)(c3ccc(F)cc3)CC1)[C@H]2O
inactive: [1] | [2] | [3] | [4] | [5] | [6] | [7] | [8] | [9] | [10] | [11] | [12] | [13] | [14] | [15] | [16] | [17] | [18] | [19] | [20]

CSCCC=O
inactive: [1] | [2] | [3] | [4] | [5] | [6] | [7] | [8] | [9] | [10] | [11] | [12] | [13] | [14] | [15] | [16] | [17] | [18] | [19] | [20]

N#CCN(CC#N)CCN(CC#N)CC#N
inactive: [1] | [2] | [3] | [4] | [5] | [6] | [7] | [8] | [9] | [10] | [11] | [12] | [13] | [14] | [15] | [16] | [17] | [18] | [19] | [20]

CC(CC=O)CC(C)(C)C (stereo not given)
inactive: [1] | [2] | [3] | [4] | [5] | [6] | [7] | [8] | [9] | [10] | [11] | [12] | [13] | [14] | [15] | [16] | [17] | [18] | [19] | [20]

OCc1ccccc1O
inactive: [1] | [2] | [3] | [4] | [5] | [6] | [7] | [8] | [9] | [10] | [11] | [12] | [13] | [14] | [15] | [16] | [17] | [18] | [19] | [20]

c1ccc2c(c1)Oc1ccccc1S2
inactive: [1] | [2] | [3] | [4] | [5] | [6] | [7] | [8] | [9] | [10] | [11] | [12] | [13] | [14] | [15] | [16] | [17] | [18] | [19] | [20]
